Results reported in PubChem BioAssay (NCATS).
Records with an inconclusive call do not appear. Where a call stands in place of a potency, no number is given. Calls of active or inactive are those of the source. Calls come from the whole dose curve; as a rule, active = well fitted cell-killing curve with a large enough effect; inconclusive = small, poorly fitted or top-dose-only effect, or effect the other way; inactive = no such curve, though single readings can be large or run the other way.

Assay: qHTS of pediatric cancer cell lines to identify multiple opportunities for drug repurposing: Confirmatory screen for Saos-2 cells (AID 1347127); note: nearly all actives have a fitted effect of over 60% in size
Conditions: Saos-2 osteosarcoma cell viability; series mostly up to 45.9 µM
Description: Drug repurposing or repositioning has been offered as a strategy for drug development in oncology programs. This approach has special potential for childhood cancers and other rare or orphan diseases, where the expected return on new drug development has been a disincentive to pharmaceuticals.
In this project we exploit the poly-pharmacology of drugs to discover new indications via phenotypic screening of a panel of 19 well-characterized cell lines derived from solid tumors seen in children and adolescents. The goal is to identify approved drugs with previously unrecognized anticancer properties that has the potential to reveal new mechanisms and biological processes involved in carcinogenesis or drug resistance. We employed a titration-based paradigm (quantitative high-throughput screening or qHTS), where all compounds were tested at multiple concentrations for their effect on cell viability. Concentration-response curves (CRCs) were derived directly from the primary screen, and both potency and efficacy values were used to identify compounds with robust bioactivity profiles. We screened the NIH Chemical Genomics Center (NCGC) Pharmaceutical Collection (NPC) and Mechanism Interrogation Plate (MIPE) small molecule collections of approved and investigational compounds against these cell lines; and measured metabolically active cells after 48 hours of compound treatment as a proxy for cell viability.
Assay Submitter: Nathalia J. Martinez, National Center for Advancing Translational Sciences, National Institutes of Health, Rockville, MD, USA; email: natalia.martinez@nih.gov
[1] Shen, M et al. Quantitative high-throughput phenotypic screening of pediatric cancer cell lines identifies multiple opportunities for drug repurposing. Oncotarget 2017 Dec 19;9(4):4758-4772. PMID 29435139.
The cells were obtained from University of North Carolina (UNC), Pediatric Preclinical Testing Program (PPT), and Coriell Institute (CI).
qHTS cell viability assay:
Cells were assayed in growth media at a density of 500-1,000 cells/well. Five microliters of cells were dispensed into 1,536-well, white, solid-bottom, TC-treated plates (Greiner Bio One) using a multidrop dispenser and incubated at 37 degrees C, 5% CO2, under a humidified atmosphere for 5 hours. Twenty-three nanoliters of compounds and controls (neutral control DMSO or positive control bortezomib at final concentration of 2.3 µM) were subsequently transferred by Kalypsys pintool. For primary screens, the MIPE collection was tested at 11-point dilutions (final concentrations range from 0.78 nM to 46 µM) and the NPC collection at 8-point dilutions (final concentrations range from 0.59 nM to 46 µM). Compounds tested in follow-up screens were assayed at 11-point dilutions. Cells were incubated for 48 hours, followed by addition of 3 µL of CellTiter-Glo (Promega). After a 15 min incubation at room temperature, samples were analyzed for luminescence intensity using a ViewLux High-throughput CCD imager equipped with clear filters.
Potency is the fitted concentration of half-maximal effect.

Row | SMILES | Potency
1 | COc1cc2ncnc(Nc3cc(Br)c(O)c(Br)c3)c2cc1OC | inactive
2 | C[C@@]1(C(=O)Nc2ccc(F)nc2)CCCN1c1nc(Nc2cc(C3CC3)[nH]n2)c2cccn2n1 | 1850 nM (active)
3 | Cc1ccc(C(=O)N(CCCN)[C@@H](c2nc3cc(Cl)ccc3c(=O)n2Cc2ccccc2)C(C)C)cc1 | 67.6 nM (active)
4 | CON(C)C(=O)N1N=C(c2cc(F)ccc2F)S[C@]1(CCCN)c1ccccc1 | 5.9 nM (active)
5 | O=C1NC(=O)C(c2cnc3ccccn23)=C1c1cn2c3c(cccc13)CN(C(=O)N1CCOCC1)CC2 | inactive
6 | Nc1ncnc2c1ncn2[C@@H]1O[C@H](CO)[C@@H](O)[C@@H]1O | 9270 nM (active)
7 | C[C@H](c1ccc(F)cc1CCCC(=O)O)N(c1cc(F)ccc1F)S(=O)(=O)c1ccc(Cl)cc1 | inactive
8 | Cc1ccc(C(=O)N(CCCN)[C@@H](c2oc3cc(Cl)ccc3c(=O)c2Cc2ccccc2)C(C)C)cc1 | 9.3 nM (active)
9 | C[C@@H]1[C@H](O)[C@@H](C)C=CC=CC=CC=CC=CC=CC=C[C@H](O[C@@H]2O[C@H](C)[C@H](O)[C@H](N)[C@@H]2O)C[C@@H]2O[C@](O)(C[C@@H](O)C[C@@H](O)[C@H](O)CC[C@@H](O)C[C@@H](O)CC(=O)O[C@H]1C)C[C@H](O)[C@@H]2C(=O)O | inactive
10 | CC(C)CN(C[C@H](O)[C@H](Cc1ccccc1)NC(=O)O[C@H]1CCOC1)S(=O)(=O)c1ccc(N)cc1 | inactive
11 | CN[C@@H]1CN(c2ccc3c(=O)c(C(=O)O)cn(-c4nccs4)c3n2)C[C@@H]1OC | inactive
12 | CO[C@H]1/C=C\O[C@@]2(C)Oc3c(C)c(O)c4c(O)c(c(C=NN5CCN(C6CCCC6)CC5)c(O)c4c3C2=O)NC(=O)C(C)=CC=C[C@H](C)[C@H](O)[C@@H](C)[C@@H](O)[C@@H](C)[C@H](OC(C)=O)[C@H]1C | 20800 nM (active)
13 | CSc1cccc(Nc2ncc3cc(-c4c(Cl)cccc4Cl)c(=O)n(C)c3n2)c1 | 2330 nM (active)
14 | CO[C@H]1/C=C\O[C@@]2(C)Oc3c(C)c(O)c4c(O)c(c5c(nc6cc(C)ccn65)c4c3C2=O)NC(=O)C(C)=CC=C[C@H](C)[C@H](O)[C@@H](C)[C@@H](O)[C@@H](C)[C@H](OC(C)=O)[C@H]1C | inactive
15 | CC1C(=O)OC2C(O)C34C5CC(C(C)(C)C)C36C(OC(=O)C6O)OC4(C(=O)O5)C12O (stereo not given) | inactive
16 | CCCCn1c(=O)n(Cc2ccccc2F)c(=O)c2[nH]c(Cc3ccc(NC(C)=O)cc3)nc21 | inactive
17 | C=CC(=O)Nc1cccc(Sc2nc(Nc3ccc(N4CCN(C)CC4)cc3)ncc2Cl)c1 | 16500 nM (active)
18 | CN1CCN(c2ncc(-c3cc(Cl)cc(Cl)c3Cl)c(N)n2)CC1 | inactive
19 | CCC[C@H](Nc1nc(-c2ccc(NC(=O)NCC)c(OC)c2)ncc1C)c1cccnc1 | 208 nM (active)
20 | CCC(=O)OCC(=O)[C@@]1(OC(=O)CC)[C@@H](C)C[C@@H]2[C@H]3CCC4=CC(=O)C=C[C@]4(C)[C@@]3(F)[C@@H](O)C[C@@]21C | inactive

Row | SMILES | Potency
21 | CCC(c1ccc(O)cc1)C(CC)c1ccc(O)cc1 (stereo not given) | inactive
22 | NC(N)=Nc1nc(CSCCC(N)=NS(N)(=O)=O)cs1 | inactive
23 | CCN(CCO)CCCOc1ccc2c(Nc3cc(CC(=O)Nc4cccc(F)c4)[nH]n3)ncnc2c1 | inactive
24 | Cc1cc(CS(=O)(=O)c2ccccc2)cc(OCc2ccc(CN3CCC[C@H]3CO)cc2)c1 | inactive
25 | CC1(COc2ccc3c(c2)ncn3-c2ccc3cccc(N4CCC(N)CC4)c3n2)COC1 | inactive
26 | O=C1Nc2ccc(I)cc2C1=Cc1cc(Br)c(O)c(Br)c1 | inactive
27 | O=c1[nH]nc(OCCCc2ccc(Cl)cc2)c(NCc2cccnc2)c1Br | inactive
28 | C=C1[C@H](n2cnc3c(=O)[nH]c(N)nc32)C[C@H](O)[C@H]1CO | inactive
29 | Cc1cnc(-c2cc(N3CCN(C(=O)CCS(C)(=O)=O)CC3)ncc2Cl)c(C)c1 | inactive
30 | CC[C@]1(O)C[C@H]2CN(CCC3=c4ccccc4=N[C]3[C@@](C(=O)OC)(c3cc4c(cc3OC)N(C)[C@H]3[C@@](O)(C(N)=O)[C@H](O)[C@]5(CC)C=CCN6CC[C@]43[C@@H]65)C2)C1 | 46.5 nM (active)
31 | CN(C)CC[C@H](CSc1ccccc1)Nc1ccc(S(=O)(=O)NC(=O)c2ccc(N3CCN(Cc4ccccc4-c4ccc(Cl)cc4)CC3)cc2)cc1[N+](=O)[O-] | 5850 nM (active)
32 | C[C@@H]1C[C@H]2[C@@H]3CCC4=CC(=O)C=C[C@]4(C)[C@@]3(F)[C@@H](O)C[C@]2(C)[C@@]1(O)C(=O)CO | inactive
33 | CC1(C)OC2CC3C4CC(F)C5=CC(=O)C=CC5(C)C4C(O)CC3(C)[C@]2(C(=O)CO)O1 (stereo not given in full) | inactive
34 | CCNC(=O)c1noc(-c2cc(C(C)C)c(O)cc2O)c1-c1ccc(CN2CCOCC2)cc1 | 131 nM (active)
35 | COC1CCC(C(=O)c2ccc3nc4c(cc3c2)CCCO4)CC1 (stereo not given) | inactive
36 | Cc1ccccc1-n1c(Cn2nc(-c3cccc(O)c3)c3c(N)ncnc32)nc2cccc(C)c2c1=O | inactive
37 | COc1cc(CNC(=O)CCCCC=CC(C)C)ccc1O | inactive
38 | CN1N=C(N)c2cn([C@@H]3O[C@H](COP(=O)(O)O)[C@@H](O)[C@@H]3O)c3ncnc1c23 | 1850 nM (active)
39 | CC[C@H](NC(=O)[C@H](C)NC)C(=O)N1C[C@@H](O)C[C@H]1Cc1c(-c2[nH]c3cc(F)ccc3c2C[C@H]2C[C@H](O)CN2C(=O)[C@H](CC)NC(=O)[C@H](C)NC)[nH]c2cc(F)ccc12 | 5220 nM (active)
40 | CC1=C[C@@H]2[C@@H]([C@@H](O)C[C@@]3(C)[C@H]2C[C@@H](C)[C@]3(O)C(=O)CO)[C@@]2(C)Cc3cnn(-c4ccccc4)c3C=C12 | inactive
